RORg inh: ROR gamma (mouse) transcription inhibition; Drosophila S2 Gal4-RORgamma UAS-luciferase reporter, 20 h; Potency, µM (top dose mostly 53.6 µM), most hits filed as inhibitors; actives 5.4% (n = 310,000); note: nearly all actives have a fitted effect of over 60% in size
Target sequence (P51450 whole entry, looked up, the tested form may be a part): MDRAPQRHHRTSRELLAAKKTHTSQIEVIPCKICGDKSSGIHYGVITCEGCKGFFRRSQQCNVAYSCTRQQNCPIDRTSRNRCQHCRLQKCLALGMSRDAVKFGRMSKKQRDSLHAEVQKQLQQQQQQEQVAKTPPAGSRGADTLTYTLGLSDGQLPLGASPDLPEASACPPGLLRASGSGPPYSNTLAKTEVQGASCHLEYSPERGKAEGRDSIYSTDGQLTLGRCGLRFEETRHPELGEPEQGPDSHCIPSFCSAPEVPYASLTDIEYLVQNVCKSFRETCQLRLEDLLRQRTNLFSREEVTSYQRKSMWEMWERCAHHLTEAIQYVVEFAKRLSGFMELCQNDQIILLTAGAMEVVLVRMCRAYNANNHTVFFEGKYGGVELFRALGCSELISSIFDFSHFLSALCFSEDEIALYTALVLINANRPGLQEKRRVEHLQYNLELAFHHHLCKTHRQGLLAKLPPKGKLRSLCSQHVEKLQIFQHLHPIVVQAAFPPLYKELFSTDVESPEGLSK
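In this cell-based reporter format, copper sulfate (700 uM final) drives Gal4–ROR gamma fusion expression from a metallothionein promoter in Drosophila Schneider cells; compounds preincubated 1 hr, reporter read after 20 hr at ambient temperature.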
MCF10A rerep: inducers of DNA re-replication in MCF 10A breast cells | Potency, µM (top dose mostly 46.1 µM), hits mostly activators | actives 2.9% (n = 350,000) | AID 624296 | MCF 10A DNA re-replication, Hoechst nuclear intensity, 48 h; note: nearly all actives have a fitted effect of over 50% in size
KB-3-1 tox: KB-3-1 parental cell cytotoxicity; KB-3-1 viability, CellTiter-Glo ATP luminescence, 72 h; actives 1.4% (n = 400,000); Potency, µM (doses to about 46.1 µM), most hits filed as cytotoxic; note: nearly all actives have a fitted effect of over 60% in size
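Cytotoxicity measured as CellTiter-Glo luminescence after 72 h at 37 C. Compound titrations were pinned onto drug-naive KB-3-1 parental adenocarcinoma cells grown in DMEM with 10% FBS, and normalized data fitted to concentration-response curves.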
SW480 rereplic: DNA re-replication induction in SW480 cells. SW480 DNA re-replication, Hoechst DNA content imaging, 48 h. Potency, µM (series often up to 46.1 µM), most hits filed as activators. actives 1.8% (n = 340,000). AID 624297; note: nearly all actives have a fitted effect of over 55% in size
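First, 250 cells per well were seeded. Next, compound or vehicle (23 nL) was pinned in, plates sat 48 hr at 37 C. Finally Hoechst was added for 40 min before fluorescence scanning.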
VP16 counter: counter-screen for ROR gamma inhibitors: Gal4-VP16 reporter. Drosophila S2 Gal4-VP16 UAS-luciferase, luminescence, 20 h. Potency, µM (top dose mostly 53.6 µM), usual class: inhibitors. actives 3.5% (n = 310,000). AID 2546;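 note: Gal4-VP16 expression switched on by copper sulfate through the metallothionein promoter; nearly all actives have a fitted effect of over 50% in size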
KB-V1 MDR tox: kills drug-selected multidrug resistant KB-V1 cells; KB-V1 MDR cells viability, CellTiter-Glo, 72 h; Potency, µM (series often up to 46.1 µM), most hits filed as cytotoxic; actives 3.4% (n = 400,000); AID 1347076; note: nearly all actives have a fitted effect of over 60% in size
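KB-V1, DMEM (no phenol red) + 10% FBS; cpd pin-transferred, titration series; 72 h, 37 degrees C; CellTiter-Glo, luminescence. Data normalized, curve-fit.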
Large screens that a line does not name were inactive; ! = not confirmed by another sample. This is a sample that favours compounds with a hit; in the whole collection about 10% have one here. Calls come from the whole dose curve; as a rule, active = well fitted curve in the direction sought with a large enough effect; inconclusive = small, poorly fitted or top-dose-only effect, or another doubt; inactive = no such curve, though single readings can be large; an effect the other way counts as inactive or inconclusive.

CCOc1ccc(C(=O)NC(=S)Nc2cccnc2)cc1[N+](=O)[O-]	RORg inh 14µM
COc1ccc(-c2nnc(CSc3ncnc4sc5c(c34)CCC5)o2)cc1OC	SW480 rereplic inconclusive, KB-V1 MDR tox 21µM
COc1ccc(CC(=O)Nc2cc(-c3nc4cccnc4s3)ccc2C)cc1	none (no result: RORg inh, MCF10A rerep, SW480 rereplic, VP16 counter)
CCOc1ccc(NC(=S)NN2C(C)CCCC2C)cc1 (stereo not given)	RORg inh 2.24µM, VP16 counter 8.91µM, KB-V1 MDR tox inconclusive
O=c1[nH][nH]c2c1[C@H](c1ccccc1)O[C@H](C1CCCCC1)C2	KB-V1 MDR tox inconclusive (no result: RORg inh, MCF10A rerep, SW480 rereplic, VP16 counter)
CCc1nc(-c2cc3ccc(C)cc3[nH]c2=O)no1	none
O=C(C1CCCCC1)N(Cc1cccnc1)c1nc2c(F)cccc2s1	none (no result: RORg inh, MCF10A rerep, SW480 rereplic, VP16 counter)
CN(C)c1nc(NS(=O)(=O)c2ccc(Cl)cc2)nc(N(C)C)n1	KB-V1 MDR tox 13µM
Cc1ccc2nc(NC(=O)C3CCN(S(=O)(=O)c4cc([N+](=O)[O-])ccc4Cl)CC3)sc2c1	KB-3-1 tox inconclusive, SW480 rereplic inconclusive, VP16 counter inconclusive, KB-V1 MDR tox inconclusive
Cn1c(CSCCOc2ccccc2)n[nH]c1=S	RORg inh 1µM, VP16 counter inconclusive
COC(=O)c1ccccc1NC(=O)Cn1c(=O)n(CCCC(=O)NCCc2ccc(OC)c(OC)c2)c(=O)c2ccccc21	none (no result: RORg inh, MCF10A rerep, SW480 rereplic, VP16 counter)
COc1ccc(NC(=O)C2CCCN(S(=O)(=O)c3ccc4c(c3)CCCC(=O)N4)C2)cc1OC (stereo not given)	KB-3-1 tox inconclusive (no result: RORg inh, MCF10A rerep, SW480 rereplic, VP16 counter)
Cc1ccc(Nc2nc(N)nc(CN3CCN(Cc4ccc5c(c4)OCO5)CC3)n2)cc1C	RORg inh inconclusive, KB-V1 MDR tox inconclusive
COc1cc(NC(=S)Nc2ccccn2)cc(OC)c1	RORg inh 2.5µM, VP16 counter 5.6µM
CC(C)NC(=O)Cn1c(SCC(=O)N2CCCCCC2)nc2ccccc21	VP16 counter inconclusive, KB-V1 MDR tox 15µM
Cc1n[nH]c(=S)n1/N=C/c1cccc(OCc2ccccc2)c1	MCF10A rerep inconclusive
CCC(CC)C(=O)c1c[nH]c(C(=O)NN)c1	MCF10A rerep 10µM, SW480 rereplic inconclusive
CCOC(=O)c1sc2nc(C(C)C)c3c(c2c1N)CCC3	MCF10A rerep 3.7µM, SW480 rereplic 18µM, KB-V1 MDR tox inconclusive
CCOC(=O)c1[nH]c2ccccc2c1NC(=O)c1cc(OCC)c(OCC)c(OCC)c1	none (no result: RORg inh, MCF10A rerep, SW480 rereplic, VP16 counter)
COc1cc(C2Nc3ccc4ncccc4c3C3=C2C(=O)CCC3)ccc1O (stereo not given)	MCF10A rerep 16µM, KB-3-1 tox 3.3µM, SW480 rereplic 21µM
C/C(=N\Nc1ccc([N+](=O)[O-])cc1[N+](=O)[O-])c1cc2c(ccc3ccccc32)oc1=O	none (no result: MCF10A rerep, KB-3-1 tox, SW480 rereplic, KB-V1 MDR tox)
Cc1ccc2cc3c(nc2c1)OCC3	SW480 rereplic 8.2µM
C=CCn1c(CSCc2ccc(F)cc2)n[nH]c1=S	RORg inh 3.2µM, VP16 counter 3.5µM
C=CCn1c(CNS(=O)(=O)c2ccc(F)cc2)n[nH]c1=S	none
COC(=O)c1cc(NC(=O)c2ccccc2)c(=O)oc1C	none
Cc1cccc(N2CCN(C(=O)c3c(C)nn(Cc4ccccc4Cl)c3C)CC2)c1C	MCF10A rerep 15µM, SW480 rereplic inconclusive, KB-V1 MDR tox inconclusive
Cc1c(C(=O)N/N=C/C(C)C)[nH]c2c([N+](=O)[O-])cccc12	RORg inh 2.2µM, MCF10A rerep 21µM, KB-3-1 tox inconclusive, SW480 rereplic inconclusive, KB-V1 MDR tox inconclusive
CN(C)c1ccc(/C=N/NC(=O)C(O)(c2ccccc2)c2ccccc2)o1	RORg inh 8.9µM, MCF10A rerep inconclusive, SW480 rereplic inconclusive, VP16 counter 11µM
CCNC(=S)/C(=C(/[O-])c1ccc([N+](=O)[O-])cc1)[n+]1ccccc1	none
CC(=O)N(C)c1cccc(-c2ccc3nnc(C)n3n2)c1	none
Cc1cc2n(n1)SC(Nc1cccc3ccccc13)N2 (stereo not given)	RORg inh 2µM, VP16 counter 4.5µM
COC(=O)c1scc(-c2ccc(C)cc2)c1S(=O)(=O)N1CCN(c2ccccc2F)CC1	none (no result: RORg inh, MCF10A rerep, SW480 rereplic, VP16 counter)
Cc1ccc(C2N=C(Nc3nc4ccccc4o3)NC3=C2C(=O)CC(C)(C)C3)cc1 (stereo not given)	none (no result: RORg inh, MCF10A rerep, SW480 rereplic, VP16 counter)
NC(=O)CSc1ccc2nnc(-c3ccncc3)n2n1	none (no result: RORg inh, MCF10A rerep, SW480 rereplic, VP16 counter)
COc1cccc(-c2cc(=O)c3cc(O)ccc3o2)c1	VP16 counter inconclusive (no result: MCF10A rerep, KB-3-1 tox, SW480 rereplic, KB-V1 MDR tox)
COc1cccc(/C=N/Nc2nc3ccccc3[nH]2)c1OC	RORg inh inconclusive, VP16 counter inconclusive
COCCn1c(SCc2nnc(-c3ccccc3)o2)nc2sc3c(c2c1=O)CCC3	RORg inh inconclusive, KB-V1 MDR tox 6.5µM
COc1ccc(CN2CN=C(Nc3nc4ccccc4s3)NC2)cc1	KB-V1 MDR tox 4.61µM
COc1ccc(CCN2C(=O)C(Oc3ccccc3C)C2c2ccc3c(c2)OCO3)cc1 (stereo not given)	MCF10A rerep inconclusive, KB-V1 MDR tox 10.3µM
CCCCOc1ccc(C(=O)CCN2CCCCC2)cc1	RORg inh inconclusive, MCF10A rerep 16µM, SW480 rereplic 10µM!, VP16 counter 14µM
C[N+](C)(CCCOc1ccccc1)c1ccccc1	none (no result: MCF10A rerep, KB-3-1 tox, SW480 rereplic, KB-V1 MDR tox)
O=[N+]([O-])c1ccc(C2CCCC/C2=N\OCc2cccc(F)c2)c([N+](=O)[O-])c1 (stereo not given)	RORg inh inconclusive, KB-V1 MDR tox 10µM
COc1ccc(NC(=O)Cn2ncc(Cl)c(Cl)c2=O)cc1S(=O)(=O)N1CCOCC1	RORg inh inconclusive, MCF10A rerep 4.1µM, SW480 rereplic 4.6µM, VP16 counter inconclusive
CCOc1ccccc1NS(=O)(=O)c1c(C)nc2sccn2c1=O	none (no result: RORg inh, MCF10A rerep, SW480 rereplic, VP16 counter)
CN1CCN(c2nc(-c3ccoc3)nc3ccccc23)CC1	none (no result: MCF10A rerep, KB-3-1 tox, SW480 rereplic, KB-V1 MDR tox)
Cn1ccnc1SCC(=O)N(C1CCCCC1)C1CCCCC1	RORg inh 11µM, MCF10A rerep inconclusive, VP16 counter inconclusive
COc1ccc(C(=O)NCC(c2cccnc2)N2CCN(c3ccc(F)cc3)CC2)cc1OC (stereo not given)	RORg inh inconclusive, MCF10A rerep inconclusive
O=C(NCC(=O)N(CC1CCCO1)C1(C(=O)NC2CCCCC2)CCCCC1)c1ccccc1 (stereo not given)	KB-V1 MDR tox 3.3µM
Cn1c2c(c(=O)n(C)c1=O)C(c1ccccc1C(F)(F)F)CC(=O)N2 (stereo not given)	none (no result: RORg inh, MCF10A rerep, SW480 rereplic, VP16 counter)
COc1cc(NC(=S)Nc2ccccn2)cc(OC)c1OC	RORg inh 3.5µM, MCF10A rerep inconclusive, VP16 counter 22µM, KB-V1 MDR tox inconclusive
C=CCn1c(-c2ccncc2)n[nH]c1=S	RORg inh 10µM, MCF10A rerep inconclusive
Cc1ccc(NC(=O)Cn2cc(C=O)c3ccccc32)cc1	SW480 rereplic 15µM

Source: PubChem BioAssay (National Center for Advancing Translational Sciences (NCATS))
